Reference: the supplement of paper PMC11732987, “Enantioselective OTUD7B fragment discovery through chemoproteomics screening and high-throughput optimisation” (Communications Chemistry, 2025)

Assays:
Assay in all cases: log2 ratio of Biotin-Ahx-Ub-VS probe labelling (fragment/DMSO); higher = less target engagement (more negative = stronger competition), active = hit call of the paper (q ≤ 0.05, log2 ratio ≤ -1)
Conditions in all cases: compound concentration: 200 uM; treatment time: 3 h
USP42 = target: T1, USP42 (UniProt Q9H9J4)
T1 sequence (whole entry): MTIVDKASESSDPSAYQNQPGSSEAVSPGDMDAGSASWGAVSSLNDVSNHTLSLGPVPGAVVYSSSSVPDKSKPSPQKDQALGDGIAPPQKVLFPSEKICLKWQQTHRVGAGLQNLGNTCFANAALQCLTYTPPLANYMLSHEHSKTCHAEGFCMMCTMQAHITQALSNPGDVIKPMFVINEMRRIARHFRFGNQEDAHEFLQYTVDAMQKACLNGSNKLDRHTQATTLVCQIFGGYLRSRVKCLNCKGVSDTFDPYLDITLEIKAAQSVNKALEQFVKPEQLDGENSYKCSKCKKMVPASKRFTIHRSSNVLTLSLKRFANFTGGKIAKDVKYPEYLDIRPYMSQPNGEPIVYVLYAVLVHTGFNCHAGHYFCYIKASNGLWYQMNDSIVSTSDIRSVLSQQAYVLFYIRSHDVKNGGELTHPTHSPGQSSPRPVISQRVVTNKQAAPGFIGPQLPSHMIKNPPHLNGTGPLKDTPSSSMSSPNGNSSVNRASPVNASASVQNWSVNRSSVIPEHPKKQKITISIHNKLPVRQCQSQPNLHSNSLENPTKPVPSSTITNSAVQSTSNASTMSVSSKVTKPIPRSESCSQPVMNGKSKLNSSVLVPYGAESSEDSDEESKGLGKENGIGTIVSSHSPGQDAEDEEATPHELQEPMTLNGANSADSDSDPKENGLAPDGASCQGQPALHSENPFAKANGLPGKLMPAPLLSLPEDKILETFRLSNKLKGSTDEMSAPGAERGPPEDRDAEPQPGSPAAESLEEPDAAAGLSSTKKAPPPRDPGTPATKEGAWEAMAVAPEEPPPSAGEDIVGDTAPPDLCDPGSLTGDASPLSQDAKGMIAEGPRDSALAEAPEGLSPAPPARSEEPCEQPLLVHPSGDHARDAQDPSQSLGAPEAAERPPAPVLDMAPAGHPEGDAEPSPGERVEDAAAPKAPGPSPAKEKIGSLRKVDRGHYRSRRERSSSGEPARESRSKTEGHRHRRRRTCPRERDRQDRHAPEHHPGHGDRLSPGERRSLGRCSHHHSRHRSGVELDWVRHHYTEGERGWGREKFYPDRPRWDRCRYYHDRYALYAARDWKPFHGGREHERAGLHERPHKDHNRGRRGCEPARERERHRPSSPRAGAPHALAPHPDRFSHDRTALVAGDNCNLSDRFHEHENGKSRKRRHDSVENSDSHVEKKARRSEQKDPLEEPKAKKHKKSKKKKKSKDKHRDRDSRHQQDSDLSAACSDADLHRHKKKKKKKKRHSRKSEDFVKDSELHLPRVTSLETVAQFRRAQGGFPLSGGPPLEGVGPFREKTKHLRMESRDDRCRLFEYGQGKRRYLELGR
Summary of the method: (§1)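 HEK293T lysate (495 µg per sample, in Tris/CHAPS/IGEPAL buffer with protease inhibitors) was exposed in triplicate for 3 h to fragment at 200 µM or to vehicle, then to Biotin-Ahx-Ub-VS at 0.5 µM final for 1 h. Labelled DUBs were enriched on NeutrAvidin, digested with LysC and trypsin, and analysed by diaPASEF LC-MS/MS. Spectronaut label-free quantities were normalised to the global median, and values are average log2 ratios of fragment over vehicle from an unpaired t-test. Only proteins with ≥2 unique peptides were used.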

USP46 = USP46 (UniProt P62068)
Summary of the method: as §1

USP47 = target: T2, USP47 (UniProt Q96K76)
T2 sequence (whole entry): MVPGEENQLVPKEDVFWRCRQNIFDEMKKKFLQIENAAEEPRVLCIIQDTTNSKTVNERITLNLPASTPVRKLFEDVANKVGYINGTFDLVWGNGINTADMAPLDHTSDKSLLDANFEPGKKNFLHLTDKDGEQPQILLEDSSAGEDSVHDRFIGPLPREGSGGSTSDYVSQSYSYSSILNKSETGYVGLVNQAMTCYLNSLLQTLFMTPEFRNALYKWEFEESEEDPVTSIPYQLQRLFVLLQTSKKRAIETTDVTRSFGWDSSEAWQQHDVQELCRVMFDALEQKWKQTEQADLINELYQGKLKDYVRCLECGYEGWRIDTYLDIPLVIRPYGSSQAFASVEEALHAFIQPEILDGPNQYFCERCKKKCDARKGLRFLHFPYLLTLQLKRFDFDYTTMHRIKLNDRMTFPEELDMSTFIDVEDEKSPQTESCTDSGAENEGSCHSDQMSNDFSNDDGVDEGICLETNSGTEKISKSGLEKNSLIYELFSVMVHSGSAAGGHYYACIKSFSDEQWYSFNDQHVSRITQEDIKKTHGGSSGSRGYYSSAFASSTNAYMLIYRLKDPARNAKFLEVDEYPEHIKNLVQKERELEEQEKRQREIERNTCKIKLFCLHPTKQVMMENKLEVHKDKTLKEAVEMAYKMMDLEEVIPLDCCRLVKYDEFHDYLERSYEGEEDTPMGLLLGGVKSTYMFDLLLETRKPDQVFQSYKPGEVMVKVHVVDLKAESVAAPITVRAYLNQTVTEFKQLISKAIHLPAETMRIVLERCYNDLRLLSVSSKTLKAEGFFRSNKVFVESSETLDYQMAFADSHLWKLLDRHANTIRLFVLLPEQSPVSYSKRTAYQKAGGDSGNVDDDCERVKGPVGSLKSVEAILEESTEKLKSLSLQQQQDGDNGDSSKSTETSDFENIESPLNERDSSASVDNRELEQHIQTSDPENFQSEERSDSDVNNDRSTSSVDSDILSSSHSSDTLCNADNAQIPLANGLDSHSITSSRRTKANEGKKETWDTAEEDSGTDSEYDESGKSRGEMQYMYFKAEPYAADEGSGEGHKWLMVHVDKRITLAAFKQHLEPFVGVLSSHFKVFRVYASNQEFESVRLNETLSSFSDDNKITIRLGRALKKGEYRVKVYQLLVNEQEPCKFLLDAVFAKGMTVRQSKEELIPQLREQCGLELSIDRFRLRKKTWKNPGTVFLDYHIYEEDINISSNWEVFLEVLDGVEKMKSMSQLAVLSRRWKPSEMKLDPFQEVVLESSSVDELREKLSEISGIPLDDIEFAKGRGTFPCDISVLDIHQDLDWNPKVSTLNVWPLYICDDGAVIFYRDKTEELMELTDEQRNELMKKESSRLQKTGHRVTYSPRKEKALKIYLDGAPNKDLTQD
Summary of the method: as §1

USP48 = target: T3, USP48 (UniProt Q86UV5)
T3 sequence (whole entry): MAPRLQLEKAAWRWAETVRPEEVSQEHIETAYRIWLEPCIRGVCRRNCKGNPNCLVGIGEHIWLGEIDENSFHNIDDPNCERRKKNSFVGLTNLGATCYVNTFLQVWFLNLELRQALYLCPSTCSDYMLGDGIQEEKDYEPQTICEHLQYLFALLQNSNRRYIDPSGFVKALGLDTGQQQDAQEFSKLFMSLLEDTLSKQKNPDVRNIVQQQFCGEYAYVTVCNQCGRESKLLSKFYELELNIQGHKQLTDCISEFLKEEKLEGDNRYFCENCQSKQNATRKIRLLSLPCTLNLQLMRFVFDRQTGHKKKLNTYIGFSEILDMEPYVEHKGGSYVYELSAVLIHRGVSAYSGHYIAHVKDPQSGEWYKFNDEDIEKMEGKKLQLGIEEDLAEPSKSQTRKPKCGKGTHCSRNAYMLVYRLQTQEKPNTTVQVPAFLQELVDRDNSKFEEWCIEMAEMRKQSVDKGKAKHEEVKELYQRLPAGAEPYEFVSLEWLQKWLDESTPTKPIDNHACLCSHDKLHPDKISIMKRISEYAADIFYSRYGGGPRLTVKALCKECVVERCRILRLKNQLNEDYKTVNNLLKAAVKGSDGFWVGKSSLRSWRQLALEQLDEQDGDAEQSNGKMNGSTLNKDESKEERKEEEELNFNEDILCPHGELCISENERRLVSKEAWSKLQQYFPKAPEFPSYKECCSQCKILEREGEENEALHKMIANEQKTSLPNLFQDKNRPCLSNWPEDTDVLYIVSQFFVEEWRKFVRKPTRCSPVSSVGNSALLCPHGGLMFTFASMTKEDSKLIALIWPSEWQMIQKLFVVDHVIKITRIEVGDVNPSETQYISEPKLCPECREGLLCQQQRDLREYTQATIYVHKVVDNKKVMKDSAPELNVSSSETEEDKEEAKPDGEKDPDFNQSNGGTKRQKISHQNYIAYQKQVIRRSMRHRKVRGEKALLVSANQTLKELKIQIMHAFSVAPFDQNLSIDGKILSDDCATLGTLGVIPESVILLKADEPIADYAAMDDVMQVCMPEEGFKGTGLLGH
Summary of the method: as §1

USP5 = target: T4, USP5 (UniProt P45974)
T4 sequence (whole entry): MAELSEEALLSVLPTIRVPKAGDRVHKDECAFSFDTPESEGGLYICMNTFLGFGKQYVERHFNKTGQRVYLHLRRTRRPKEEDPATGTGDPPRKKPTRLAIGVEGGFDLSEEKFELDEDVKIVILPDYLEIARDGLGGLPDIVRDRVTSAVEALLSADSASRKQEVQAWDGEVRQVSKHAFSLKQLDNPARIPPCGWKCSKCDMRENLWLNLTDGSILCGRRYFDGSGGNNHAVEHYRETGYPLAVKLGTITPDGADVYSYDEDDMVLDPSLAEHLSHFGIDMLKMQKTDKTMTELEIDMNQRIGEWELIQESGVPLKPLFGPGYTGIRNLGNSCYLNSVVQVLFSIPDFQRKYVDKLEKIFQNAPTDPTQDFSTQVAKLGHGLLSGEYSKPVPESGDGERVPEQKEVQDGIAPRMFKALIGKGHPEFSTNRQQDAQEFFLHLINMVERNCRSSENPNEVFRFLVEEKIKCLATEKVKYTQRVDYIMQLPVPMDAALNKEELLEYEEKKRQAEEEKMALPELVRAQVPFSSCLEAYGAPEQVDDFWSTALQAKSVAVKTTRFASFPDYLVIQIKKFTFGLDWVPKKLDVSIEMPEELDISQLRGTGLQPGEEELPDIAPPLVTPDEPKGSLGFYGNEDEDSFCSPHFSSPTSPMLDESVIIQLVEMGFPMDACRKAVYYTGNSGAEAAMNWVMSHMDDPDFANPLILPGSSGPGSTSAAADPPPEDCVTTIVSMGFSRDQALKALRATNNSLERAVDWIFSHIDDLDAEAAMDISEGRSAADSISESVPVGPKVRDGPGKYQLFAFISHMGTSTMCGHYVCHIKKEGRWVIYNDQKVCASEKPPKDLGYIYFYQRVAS
Summary of the method: as §1

USP54 = USP54 (UniProt Q70EL1)
Summary of the method: as §1

USP7 = USP7 (UniProt Q93009)
Summary of the method: as §1

USP8 = target: T5, USP8 (UniProt P40818)
T5 sequence (whole entry): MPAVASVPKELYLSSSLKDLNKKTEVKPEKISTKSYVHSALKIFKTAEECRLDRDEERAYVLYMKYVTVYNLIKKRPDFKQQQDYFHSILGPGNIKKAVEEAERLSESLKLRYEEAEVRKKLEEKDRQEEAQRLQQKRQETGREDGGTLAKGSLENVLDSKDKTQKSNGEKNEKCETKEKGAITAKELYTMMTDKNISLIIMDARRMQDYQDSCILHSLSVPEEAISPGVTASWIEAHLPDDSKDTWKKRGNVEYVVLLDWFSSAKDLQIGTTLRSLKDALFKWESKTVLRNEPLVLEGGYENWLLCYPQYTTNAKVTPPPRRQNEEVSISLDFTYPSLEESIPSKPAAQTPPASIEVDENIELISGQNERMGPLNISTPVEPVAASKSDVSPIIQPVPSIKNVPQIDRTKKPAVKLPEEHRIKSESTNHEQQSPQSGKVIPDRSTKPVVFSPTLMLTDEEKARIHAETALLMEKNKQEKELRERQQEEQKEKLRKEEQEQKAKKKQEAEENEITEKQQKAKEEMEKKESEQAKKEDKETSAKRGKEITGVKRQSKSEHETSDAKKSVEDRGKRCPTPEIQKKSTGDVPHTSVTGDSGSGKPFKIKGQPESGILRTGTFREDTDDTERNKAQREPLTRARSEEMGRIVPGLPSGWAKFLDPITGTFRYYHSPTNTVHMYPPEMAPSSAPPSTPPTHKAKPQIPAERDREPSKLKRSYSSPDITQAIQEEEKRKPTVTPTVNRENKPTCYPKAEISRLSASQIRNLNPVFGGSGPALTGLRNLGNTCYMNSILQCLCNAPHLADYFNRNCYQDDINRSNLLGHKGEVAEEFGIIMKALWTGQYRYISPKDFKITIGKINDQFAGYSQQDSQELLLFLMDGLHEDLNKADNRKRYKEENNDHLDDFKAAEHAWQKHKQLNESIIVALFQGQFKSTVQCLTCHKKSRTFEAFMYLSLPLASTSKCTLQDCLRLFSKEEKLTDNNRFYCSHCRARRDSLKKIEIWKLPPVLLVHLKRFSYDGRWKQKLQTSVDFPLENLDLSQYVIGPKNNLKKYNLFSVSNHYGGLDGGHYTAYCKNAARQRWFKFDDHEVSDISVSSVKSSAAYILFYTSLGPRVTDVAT
Summary of the method: as §1

USP9X = USP9X (UniProt Q93008)
Summary of the method: as §1

UniProt O00487 = target: UniProt O00487
Summary of the method: as §1

Measured: log2 ratio of Biotin-Ahx-Ub-VS probe labelling

USP9X, sequence (Q93008 whole entry): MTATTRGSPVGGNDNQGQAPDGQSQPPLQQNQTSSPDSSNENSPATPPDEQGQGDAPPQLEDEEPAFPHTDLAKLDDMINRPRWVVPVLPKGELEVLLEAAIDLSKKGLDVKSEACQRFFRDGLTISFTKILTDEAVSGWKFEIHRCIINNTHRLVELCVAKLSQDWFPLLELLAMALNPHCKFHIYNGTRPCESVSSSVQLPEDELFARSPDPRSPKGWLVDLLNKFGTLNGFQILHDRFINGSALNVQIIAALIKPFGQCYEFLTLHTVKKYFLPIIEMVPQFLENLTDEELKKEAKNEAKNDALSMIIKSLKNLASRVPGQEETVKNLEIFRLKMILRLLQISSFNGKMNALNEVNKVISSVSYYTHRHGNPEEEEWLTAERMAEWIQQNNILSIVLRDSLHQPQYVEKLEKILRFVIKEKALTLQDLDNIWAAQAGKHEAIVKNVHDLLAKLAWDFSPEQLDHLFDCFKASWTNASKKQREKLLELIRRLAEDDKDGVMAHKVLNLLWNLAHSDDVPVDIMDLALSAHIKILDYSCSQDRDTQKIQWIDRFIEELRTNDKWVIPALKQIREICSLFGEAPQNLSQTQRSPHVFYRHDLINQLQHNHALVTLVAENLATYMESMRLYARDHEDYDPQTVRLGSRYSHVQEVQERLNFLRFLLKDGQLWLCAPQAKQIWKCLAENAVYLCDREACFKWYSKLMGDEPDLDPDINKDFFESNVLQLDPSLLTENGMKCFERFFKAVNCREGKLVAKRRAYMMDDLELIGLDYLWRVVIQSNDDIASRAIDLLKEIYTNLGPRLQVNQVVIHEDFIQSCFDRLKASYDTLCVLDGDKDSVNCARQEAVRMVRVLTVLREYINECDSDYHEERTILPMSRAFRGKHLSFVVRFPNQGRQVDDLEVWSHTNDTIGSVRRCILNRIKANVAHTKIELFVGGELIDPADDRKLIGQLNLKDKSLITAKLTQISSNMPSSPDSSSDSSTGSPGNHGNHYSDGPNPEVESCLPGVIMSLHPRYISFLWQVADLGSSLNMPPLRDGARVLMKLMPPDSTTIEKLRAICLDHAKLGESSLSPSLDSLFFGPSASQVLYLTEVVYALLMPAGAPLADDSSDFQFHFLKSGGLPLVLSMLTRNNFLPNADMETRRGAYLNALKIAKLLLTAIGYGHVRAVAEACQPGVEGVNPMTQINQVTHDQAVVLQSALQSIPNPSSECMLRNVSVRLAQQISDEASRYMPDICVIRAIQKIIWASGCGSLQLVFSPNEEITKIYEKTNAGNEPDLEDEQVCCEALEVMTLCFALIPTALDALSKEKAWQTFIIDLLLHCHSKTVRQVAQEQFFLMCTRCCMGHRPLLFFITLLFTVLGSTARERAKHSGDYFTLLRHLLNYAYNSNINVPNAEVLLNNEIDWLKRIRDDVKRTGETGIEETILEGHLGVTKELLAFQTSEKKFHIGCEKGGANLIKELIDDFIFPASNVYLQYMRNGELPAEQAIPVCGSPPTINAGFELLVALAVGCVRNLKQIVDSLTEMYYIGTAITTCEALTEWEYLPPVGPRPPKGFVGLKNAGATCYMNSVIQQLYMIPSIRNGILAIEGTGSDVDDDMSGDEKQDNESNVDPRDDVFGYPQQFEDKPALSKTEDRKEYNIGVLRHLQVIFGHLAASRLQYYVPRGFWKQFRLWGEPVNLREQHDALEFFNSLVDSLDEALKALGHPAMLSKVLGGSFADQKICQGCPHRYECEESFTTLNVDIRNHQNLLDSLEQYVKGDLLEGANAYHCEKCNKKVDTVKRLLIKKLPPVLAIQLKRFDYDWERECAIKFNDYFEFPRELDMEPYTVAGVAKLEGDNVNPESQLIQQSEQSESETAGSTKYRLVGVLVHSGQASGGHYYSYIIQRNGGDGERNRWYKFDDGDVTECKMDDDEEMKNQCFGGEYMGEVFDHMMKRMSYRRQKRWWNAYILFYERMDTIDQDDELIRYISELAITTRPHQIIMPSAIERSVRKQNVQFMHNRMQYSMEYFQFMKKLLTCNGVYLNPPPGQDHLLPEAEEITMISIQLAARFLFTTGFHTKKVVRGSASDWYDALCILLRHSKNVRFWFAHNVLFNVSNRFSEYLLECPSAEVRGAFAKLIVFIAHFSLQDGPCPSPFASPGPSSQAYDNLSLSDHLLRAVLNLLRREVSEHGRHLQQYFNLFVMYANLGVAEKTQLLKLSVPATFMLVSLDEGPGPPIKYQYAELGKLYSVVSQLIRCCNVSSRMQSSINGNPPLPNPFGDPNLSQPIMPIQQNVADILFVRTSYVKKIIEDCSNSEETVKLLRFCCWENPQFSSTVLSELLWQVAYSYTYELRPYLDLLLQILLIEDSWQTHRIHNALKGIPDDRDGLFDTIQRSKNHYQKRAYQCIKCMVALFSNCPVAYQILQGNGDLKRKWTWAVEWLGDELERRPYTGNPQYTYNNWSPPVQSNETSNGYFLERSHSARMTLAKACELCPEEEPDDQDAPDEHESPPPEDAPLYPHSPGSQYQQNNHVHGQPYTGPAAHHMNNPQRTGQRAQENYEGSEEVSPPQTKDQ
USP7, sequence (Q93009 whole entry, looked up): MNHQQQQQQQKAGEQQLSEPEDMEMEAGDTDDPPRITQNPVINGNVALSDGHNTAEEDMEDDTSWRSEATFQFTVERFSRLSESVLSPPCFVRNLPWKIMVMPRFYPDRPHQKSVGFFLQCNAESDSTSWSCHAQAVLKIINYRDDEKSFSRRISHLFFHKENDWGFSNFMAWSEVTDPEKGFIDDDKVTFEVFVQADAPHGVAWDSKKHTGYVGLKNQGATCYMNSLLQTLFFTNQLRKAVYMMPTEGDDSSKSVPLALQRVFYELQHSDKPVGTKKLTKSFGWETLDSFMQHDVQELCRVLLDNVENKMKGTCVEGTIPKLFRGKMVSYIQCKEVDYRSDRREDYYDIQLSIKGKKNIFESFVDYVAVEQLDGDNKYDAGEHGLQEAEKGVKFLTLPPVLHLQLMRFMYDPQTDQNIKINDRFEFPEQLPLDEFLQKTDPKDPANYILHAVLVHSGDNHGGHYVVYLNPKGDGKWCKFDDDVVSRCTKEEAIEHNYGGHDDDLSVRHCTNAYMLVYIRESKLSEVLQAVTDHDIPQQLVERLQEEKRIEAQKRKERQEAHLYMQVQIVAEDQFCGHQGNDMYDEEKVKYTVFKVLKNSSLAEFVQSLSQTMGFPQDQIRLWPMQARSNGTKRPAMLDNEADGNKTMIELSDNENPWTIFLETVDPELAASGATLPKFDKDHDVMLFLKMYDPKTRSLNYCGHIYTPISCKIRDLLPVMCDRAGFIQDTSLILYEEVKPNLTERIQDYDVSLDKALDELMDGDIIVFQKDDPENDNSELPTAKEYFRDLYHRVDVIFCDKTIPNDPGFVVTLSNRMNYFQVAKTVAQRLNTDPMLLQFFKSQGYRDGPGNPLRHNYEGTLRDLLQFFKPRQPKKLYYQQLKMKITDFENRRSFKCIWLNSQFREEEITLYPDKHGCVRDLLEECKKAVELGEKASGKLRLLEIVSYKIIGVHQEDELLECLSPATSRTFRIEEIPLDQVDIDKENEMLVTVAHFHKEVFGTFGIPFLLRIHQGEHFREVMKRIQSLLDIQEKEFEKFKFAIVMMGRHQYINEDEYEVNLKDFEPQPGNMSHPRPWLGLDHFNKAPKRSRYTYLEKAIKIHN
USP46, sequence (P62068 whole entry): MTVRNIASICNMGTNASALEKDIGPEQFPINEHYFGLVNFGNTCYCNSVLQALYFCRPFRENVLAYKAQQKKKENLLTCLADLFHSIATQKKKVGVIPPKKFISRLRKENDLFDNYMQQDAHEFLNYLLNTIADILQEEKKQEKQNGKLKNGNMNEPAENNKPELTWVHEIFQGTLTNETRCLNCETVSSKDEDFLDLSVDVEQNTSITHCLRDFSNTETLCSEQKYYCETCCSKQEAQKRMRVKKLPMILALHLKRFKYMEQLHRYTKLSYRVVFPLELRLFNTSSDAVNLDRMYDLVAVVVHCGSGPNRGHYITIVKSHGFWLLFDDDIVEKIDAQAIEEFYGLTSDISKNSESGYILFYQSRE
UniProt O00487, sequence (O00487 whole entry): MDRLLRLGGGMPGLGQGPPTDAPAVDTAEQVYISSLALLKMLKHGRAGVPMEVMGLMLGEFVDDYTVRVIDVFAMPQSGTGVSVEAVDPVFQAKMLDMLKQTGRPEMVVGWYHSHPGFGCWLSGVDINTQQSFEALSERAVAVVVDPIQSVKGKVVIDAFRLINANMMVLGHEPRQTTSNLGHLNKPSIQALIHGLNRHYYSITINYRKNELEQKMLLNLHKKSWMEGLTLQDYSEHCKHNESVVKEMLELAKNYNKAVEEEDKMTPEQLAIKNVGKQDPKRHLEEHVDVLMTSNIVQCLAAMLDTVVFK

CC1CN(c2ccc(NC(=O)CCl)cc2)CC(C)O1 (stereo not given)
inactive: USP42 0.0421 | USP46 0.0265 | USP47 -0.557 | USP48 -0.402 | USP5 -0.0419 | USP54 0.973 | USP7 -0.186 | USP8 -0.0842 | USP9X -0.166 | UniProt O00487 -0.0932
